A selection: hits, their analogues and other compounds. The true share with any hit is near 19%.
IL-1B inflam inh: inhibitors of inflammasome signaling (IL-1 beta secretion) | THP-1 LPS/ATP IL-1B secretion, AlphaLISA, 16 h; stronger effect = lower value | activity change, % at 57.5 µM | 4.7% of 360,000 active; in the data active means activity change below about -50%; inconclusive means mostly about -30% to -49%; further: on the % scale 0 is the no-effect control and ±100 the full control effect
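THP-1 cells pretreated 1 hr with compounds (up to 57.5 uM final), then stimulated with LPS (250 ng/mL final) plus ATP (1.25 mM final); secreted IL-1B measured by AlphaLISA after 16 hr, decreased signal indicating inhibition.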
Chronic BCR inh: blocks chronic active B-cell receptor signaling; 0.05% of 340,000 active; Potency, µM (doses to about 46.1 µM), without a hit: top-dose activity change, negative = inhibition, usual class: inhibitors; ABC-DLBCL IkBa-CBG/CBR reporter, luminescence ratio, 4 h; active means well fitted inhibition curve with a large enough effect in the signal ratio, with a control signal flat, not every such curve was filed as active; inconclusive means small, poorly fitted or top-dose-only effect, or effect the other way, or a change in a side signal; the % refers to the signal ratio;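 further: potency means the concentration at half of the fitted maximal effect; plate controls were basal doxycycline-induced cells for no effect and cells given 10 µM MG132 for full effect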
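Doxycycline induced both beetle luciferases in TMD8 lymphoma cells; IKK-driven degradation limits the IkappaBalpha-fused green signal, while red luminescence normalises for cell number and nonspecific effects. Compounds tested up to 46 uM, 4 hrs.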
TDP1 cell noCPT: qHTS for Inhibitors of human tyrosyl-DNA phosphodiesterase 1 (TDP1): qHTS in cells in absence of CPT; DT40 Tdp1-/- hTDP1 cells, no CPT, ATP luminescence, 48 h; Potency, µM (highest dose often 46.2 µM), for the others: at the highest dose activity change, negative = growth inhibition, most hits filed as inhibitors; AID 686978, 2013; 15% of 420,000 active; further: potency means the concentration at half of the fitted maximal effect; on the % scale 0 is the no-effect control and ±100 the full control effect; nearly all actives have a fitted effect of over 55% in size
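Compound effects on proliferation are scored in DT40 Tdp1-/-;hTDP1 cells in the absence of CPT. ATP levels (CellTiter-Glo luminescence) are recorded after a ≥48 hr, 37 °C incubation.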
MCF10A rerep: induces DNA re-replication in MCF 10a normal breast cells | MCF 10A DNA re-replication, Hoechst nuclear intensity, 48 h | Potency, µM (top dose mostly 46.1 µM), for the others: top-dose activity, positive = re-replication, usual class: activators | 2.9% of 350,000 active | AID 624296; further: potency means the concentration at half of the fitted maximal effect; % of control where 0% means no effect; nearly all actives have a fitted effect of over 50% in size
DT40 TDP1 CPT: DT40-hTDP1 cell growth loss with CPT; chicken DT40 Tdp1-/-;hTDP1 cells + 20 nM CPT, ATP luminescence, 48 h; Potency, µM (top dose mostly 46.2 µM), for inactives: at the highest dose activity change, negative = growth inhibition, most hits filed as inhibitors; 12% of 420,000 active; further: potency means the concentration at half of the fitted maximal effect; on the % scale 0 is the no-effect control and ±100 the full control effect; nearly all actives have a fitted effect of over 55% in size
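Chicken DT40 Tdp1-/- cells stably complemented with human TDP1 were seeded at 400 cells/well in medium containing 20 nM camptothecin, exposed to pin-transferred compounds, and grown at 37 °C for at least 48 hr. Viability was read as ATP luminescence.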
SW480 rereplic: DNA re-replication induction in SW480 cells | 1.8% of 340,000 active | SW480 DNA re-replication, Hoechst DNA content imaging, 48 h | Potency, µM (top dose mostly 46.1 µM), for inactives: top-dose re-replication activation, actives largely listed as activators; further: potency means the concentration at half of the fitted maximal effect; % of control where 0% means no effect; nearly all actives have a fitted effect of over 55% in size
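First, 250 cells per well were seeded. Next, compound or vehicle (23 nL) was pinned in, plates sat 48 hr at 37 C. Finally Hoechst was added for 40 min before fluorescence scanning.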
An asterisk follows results filed as active; ? = inconclusive; nt = not tested or not shown. Unless noted, the call rests on the fitted dose curve; in most records, active means well fitted curve in the direction sought with a large enough effect; inconclusive means small, poorly fitted or top-dose-only effect, or another doubt; inactive means no such curve, though single readings can be large; an effect the other way counts as inactive or inconclusive.

SMILES | IL-1B inflam inh | Chronic BCR inh | TDP1 cell noCPT | MCF10A rerep | DT40 TDP1 CPT | SW480 rereplic
CCOc1ccc(C2=Nn3c(nnc3-c3ccc(OC)cc3)SC2)cc1 | 19.7 | 12.6µM* | 2.59µM* | ? | 2.06µM* | 5.8µM*
CCCN(C(=O)c1cc2c(=O)oc3ccccc3c2s1)c1ccc(CC)cc1 | nt | nt | 17.4% | nt | 2.7% | nt
O=[N+]([O-])c1ccc(N2CCc3ccccc3C2)cc1 | -19.1 | 0.4% | 18.4µM* | 0.7% | ? | -4.6%
O=C(NCc1cccc2ccccc12)c1cccs1 | 23.6 | ? | ? | -17.0% | ? | 1.3%
COc1cc2cc(-c3ccc(OC)c(OC)c3C)nc(N)c2cc1OC | 5.2 | nt | 5.8µM* | 1.64µM* | 5.17µM* | 1.64µM*
Cc1nc2ccccc2nc(C)c1=NOCC(=O)N(c1ccccc1)C(C)C | 42.9 | -0.3% | 18.4µM* | 10.4% | ? | -5.5%
O=C(c1ccc(S(=O)(=O)N2CCCCCC2)cc1)N1CCC(CN2C(=O)c3cccc4cccc(c34)C2=O)CC1 | ? | -1.3% | 20.6µM* | 13.3% | ? | 0.6%
CN(Cc1ccccc1)S(=O)(=O)c1ccc2[nH]c3c(c2c1)CCCCC3 | nt | nt | 16.4µM* | nt | ? | nt
COc1cccc(C(=O)Nc2cccc(-c3ccc(N4CCOCC4)nn3)c2)c1OC | -10.4 | ? | 23.1µM* | ? | ? | -5.7%
Cc1cc(C)n(S(=O)(=O)c2ccc3oc(=O)ccc3c2)n1 | -16.5 | -7.3% | -37.4% | 18.6% | -18.5% | -13.3%
O=C(NCCc1ccccc1)C1CCCN(S(=O)(=O)c2cccc3nsnc23)C1 (configuration not stated) | 0.0 | ? | 13µM* | 6.8% | ? | nt
Cc1ccc(C(=O)c2cn(Cc3cc(C)ccc3C)c3nc(C)ccc3c2=O)cc1 | nt | nt | 20.6µM* | nt | ? | nt
CC(C)Cc1nc(N2CCN(C(=O)C(C)C)CC2)c(C#N)c2c1CCC2 | -12.1 | -3.6% | ? | ? | 20.6µM* | 12.8%
NNC(=O)c1ccc(S(=O)(=O)N2CCc3ccccc32)cc1 | 5.8 | 0.2% | -8.2% | -0.2% | 3.4% | 0.7%
O=c1[nH]c(-c2ccccc2)nc2sc(-c3ccccc3)cc12 | -7.5 | ? | 6.51µM* | 10.3µM* | 10.3µM* | 2.91µM*
CC[C@]12c3[nH]c4ccc(Cl)cc4c3CCN1C(=O)[C@@H](CC(=O)NCCCn1ccnc1)C[C@@H]2C(=O)N1CCN(C(=O)c2ccco2)CC1 | 11.8 | -1.7% | 11.3% | 7.0% | 8.9% | 7.2%
O=C(COC(=O)CCNS(=O)(=O)c1cccs1)Nc1ccccc1 | 33.2 | 6.3% | -4.7% | -1.4% | -19.7% | -4.4%
CCOC(=O)c1c(C)[nH]c(C(=O)N/N=C/c2ccc(OC)c(OC)c2)c1C | 15.5 | ? | 0.92µM* | 13.9% | 1.16µM* | ?
CCOC(=O)c1ccc(NC(=O)N2CCN(CCc3ccccc3)CC2)cc1 | -16.3 | ? | ? | -4.8% | -18.7% | -9.7%
Cc1oc2c(c1C(=O)Nc1cccc(Br)c1)C1=NCCN1C=N2 | nt | nt | -8.3% | nt | -6.0% | nt
CCCCN=C1NC(=O)C(CC(=O)NCCc2ccc(OC)cc2)S1 (configuration not stated) | 9.0 | ? | 0.8% | -5.2% | 11.3% | -13.5%
CCOC(=O)/C=C/C(=O)OCC(=O)Nc1c(Cl)cccc1Cl | -53.9* | ? | -28.9% | -0.7% | ? | -1.7%
Cc1cc(C)c2cc(CN(CCO)Cc3nnnn3Cc3ccccc3)c(=O)[nH]c2c1 | -4.3 | ? | -30.0% | 3.6% | ? | -3.6%
COc1ccccc1CN1CCN(C(CC(C)C)c2nnnn2Cc2cccs2)CC1 (configuration not stated) | ? | ? | ? | 0.2% | 18.4µM* | -0.5%
COc1cccc(NC(=O)/C=C\c2ccc(Cl)cc2)c1 | nt | nt | ? | nt | 29.9µM* | nt
SMILES | IL-1B inflam inh | Chronic BCR inh | TDP1 cell noCPT | MCF10A rerep | DT40 TDP1 CPT | SW480 rereplic
CCc1ccc(C(=O)c2cn(CC(=O)Nc3cc(F)ccc3F)c3nc(C)ccc3c2=O)cc1 | nt | nt | -0.6% | nt | -7.2% | nt
COc1cccc(N2CCN(C(=O)c3cc(-c4ccc(F)cc4)[nH]c3C)CC2)c1 | ? | ? | 20.6µM* | ? | 14.6µM* | 0.3%
COc1ccc(/C(C)=N/NC(=O)c2ccc(NS(=O)(=O)c3cccs3)cc2)cc1 | -13.3 | ? | ? | -1.4% | ? | -1.8%
O=C(Cc1ccc(-n2cccc2)cc1)NCc1ccccc1Cl | -5.6 | ? | 5.8µM* | 4.11µM* | 5.8µM* | 18.4µM*
Nc1nn(-c2ccccc2)c(N)c1N=Nc1ccc2c(c1)OCO2 | -96.8* | ? | 4.11µM* | ? | 3.66µM* | 16.4µM*
CC(C)(C)NC(=O)C(c1ccc(-c2ccccc2)cc1)N(C[C@H]1CC[C@@H]([C@@H]2CC[C@H](CO)O2)O1)C(=O)c1ccc(C(C)(C)C)cc1 (some centres not stated) | ? | -0.5% | 20.6µM* | ? | ? | 17.4%
COc1cc(=O)n2c(c1C(=O)N(C)Cc1nccs1)CCN(Cc1cc3ccccc3s1)CC2 | nt | nt | ? | nt | -107.4% | nt
COc1ccc(/C=N/Nc2cc(C)nc(N3CCOCC3)n2)cc1 | -7.4 | 4.7% | ? | -2.9% | -7.9% | ?
O=C(CSc1nc2ccccc2c(=O)[nH]1)Nc1ccccc1C(F)(F)F | -5.3 | ? | ? | -3.2% | ? | -4.0%
Cc1ccc(CNS(=O)(=O)c2ccc3[nH]c4c(c3c2)CCCC4)cc1 | nt | nt | -24.4% | nt | 0.1% | nt
O=C(NCc1cccnc1)c1ccc2sc([C@H]3C[C@H](O)[C@@H](CO)O3)nc2c1 | 8.2 | nt | 3.1% | nt | -9.7% | nt
CCN1CCC(NC(=O)Nc2ccccc2C(=O)OC)CC1 | -8.5 | -7.0% | -6.3% | -2.4% | -4.6% | -67.9%
Cc1nc2nc(SCC(=O)N3CCOCC3)nn2c(C)c1Cc1ccccc1 | -1.6 | 5.5% | -19.6% | 6.0% | ? | 0.5%
COC(=O)c1c(SCC(=O)Nc2cccc(C(F)(F)F)c2)[nH]c2ccccc2c1=O | nt | nt | 5.8µM* | nt | 5.8µM* | nt
COc1cc(OC)cc(C(=O)Nc2nc(-c3ccccc3)c(-c3ccccc3)o2)c1 | 0.9 | 1.4% | 10.3µM* | 14.2% | 7.31µM* | ?
COc1cccc(Cn2c(=O)c(-c3ccc(Cl)cc3)nc3cnc(N(C)C)nc32)c1 | nt | nt | 17.5% | nt | 7.1% | nt
CCSc1n[nH]c2nc3c(c(=O)n12)C1(CCCCC1)Cc1ccccc1-3 | 24.1 | 4.5% | -36.9% | 5.17µM* | -22.5% | -3.2%
Cc1ncc([N+](=O)[O-])n1S(=O)(=O)c1cc(Cl)ccc1Cl | -1.6 | 2.0% | 2.2% | -2.7% | 13.2% | -3.2%
